The supplement of paper PMC6555819

Assays:
Assay in all cases: PBM binding z-score (relative to random genomic background probes); higher = stronger binding; sequences stand for … in GC…GCGATTGACAGCGTAGAATGAAGG
[1] = tested on: RARb homodimer (NR concentration 270 nM)
Outline: (§1)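 Probes were double-stranded and carried 34-nt variable regions with direct-repeat seeds, single-nucleotide variants, half-site ablations and random human genomic background sequences, printed on custom Agilent 4×180K protein-binding microarrays. Arrays were incubated 1 h with ligand-free nuclear receptor dimers in PBS pH 7.4, 2% milk, 0.02% Triton X-100, 1 mM DTT, 0.2 mg/mL BSA and 0.4 mg/ml salmon testes DNA. Antibodies against each partner (one per run) detected binding, and scanned fluorescence was regression-normalized. Binding z-scores use the random background probes as reference.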

[2] = tested on: RARg:RXRa (NR concentration 270 nM, RXRa partner concentration 90 nM)
Outline: as §1

[3] = tested on: RARg homodimer (NR concentration 270 nM)
Outline: as §1

[4] = tested on: RXRa DBDmut IVT, anti-RXR (DBD mutation: RXRa K156A/R161A, NR concentration 90 nM)
Outline: as §1

[5] = tested on: RXRa homodimer (NR concentration 180 nM)
Outline: as §1

[6] = tested on: THRa:RXRa (NR concentration 90 nM, RXRa partner concentration 90 nM)
Outline: as §1

[7] = tested on: THRa homodimer (NR concentration 90 nM)
Outline: as §1

[8] = tested on: VDR homodimer (NR concentration 270 nM)
Outline: as §1

| Sequence | PBM binding z-score [1] | PBM binding z-score [2] | PBM binding z-score [3] | PBM binding z-score [4] | PBM binding z-score [5] | PBM binding z-score [6] | PBM binding z-score [7] | PBM binding z-score [8] |
| --- | --- | --- | --- | --- | --- | --- | --- | --- |
| AGAACGAGGGCACGCTGAGTAGATAGCAGAGTAG | 0.843 | 1.94 | 2.23 | 1.58 | 1.45 | 1.58 | -0.259 | 0.46 |
| CCGACTGGGGCATAAGGTTACCATAAGCCAGCCC | 1.69 | 1.62 | 1.17 | -0.574 | 1.13 | 2.01 | 1.13 | -0.0146 |
| CGTCCAAGGTAATAGGAGGTCAGTGAAGACAGAT | 2.88 | 2.11 | 2.21 | 0.17 | 1.8 | 3.94 | 1.27 | 1.2 |
| GCGACTGGGGCATCAGCAGGATACCATAACTTAA | -0.0166 | -0.0136 | 0.464 | -0.418 | -0.172 | 0.271 | -0.673 | -0.734 |
| CATACAGGATCAGCTAGGCCAGAGTAGGGACGGC | -0.0161 | -0.112 | 0.213 | -0.652 | -0.0715 | -0.122 | 0.03 | 0.0286 |
| CCTACTGGGCCATTCAGAGGTCATTGAACATATG | 4.05 | 4.74 | 3.46 | 1.03 | 4.17 | 3.33 | 1.65 | 4.01 |
| ACTAGCAGGCAAAGGGTCACTCAAGATTAGTCCG | 3.87 | 3.98 | 3.89 | 0.88 | 4.31 | 2.58 | 0.198 | 1.57 |
| AGTCAAATTTCAGGACGAGGTAACGTAAAGCACG | 0.179 | 0.276 | 0.438 | -0.237 | 0.24 | 2.29 | 1.82 | 0.197 |
| TCTTGTAGATCAAGCGGGTTAAGAAAGCCTGAGT | 0.106 | -0.294 | -0.546 | 0.628 | 0.204 | 0.221 | -0.488 | -0.0254 |
| GGAACGAGGGCAAGTTGATATCAGAGTTTGATGG | 1.7 | 1.66 | 2.58 | 2.63 | 0.916 | 1.46 | 0.151 | 2.21 |
| ACTTACCGGTCAACGAGGTTATAGCACGCGTATA | 2.92 | 3.45 | 3.85 | 1.25 | 2.27 | 2.69 | 1.21 | 2.26 |
| TCTTATAGGTAATACAGGTGAAAGTCGGCATCTA | 0.728 | 0.769 | 0.709 | 1.75 | 1.18 | 1.09 | 0.611 | 0.529 |
| ATATGTAGGTTGCATCCGGGTCATTCAGGCTATG | 2.16 | 2.04 | 1.12 | 0.735 | 2.28 | 3.03 | 1.96 | 2.66 |
| ATACCAAGGTGATGGTGAGGTCGTTGATACTAAC | 1.83 | 1.84 | 0.644 | 0.506 | 1.11 | 3.24 | 2.44 | 2.63 |
| CAAACTAGGTCAAAGGTCAATGTCGAGCCAACCA | 5.2 | 8.62 | 7.28 | 3.16 | 9.99 | 4.71 | 1.71 | 3.03 |
| ATATGTAGGTTATATCCGGGTCATTCAGGCTATG | 2.73 | 3.85 | 1.81 | 1.22 | 2.84 | 3.82 | 2.73 | 3.33 |
| CCTGATAGGTCATGGTCAGCTAATCTACAGTATG | 3.69 | 5.08 | 5.2 | 1.57 | 5.33 | 2.46 | 0.212 | 0.195 |
| AGAACGCGGGCACGCTGAGTTGATAGCAGAGTAG | -0.459 | 0.0245 | 0.351 | -0.368 | 0.141 | -0.476 | -1.01 | 0.0842 |
| GATACAGGGTCAGCTAGAGACCAGAGTATGGAAA | 2.5 | 4.48 | 4.19 | 0.915 | 3.99 | 2.5 | 0.211 | 0.881 |
| TGAATGAGGTTATAATATCAGGGAACGTTGCAAA | 0.41 | 1.56 | 1.12 | 0.98 | 2.04 | 1.92 | 0.355 | 0.545 |
| AGTCAAAGTTCATCGAGGTAACGTAAGATATGCT | 4.15 | 5.57 | 6.25 | 4.45 | 4.87 | 3.97 | 1.19 | 5.6 |
| AGAATGAGGATAAGATCAGGGAAACAGAATACAT | -0.0231 | 0.224 | 0.322 | -0.458 | 0.578 | 1.42 | 0.69 | -0.103 |
| GGAACGAGGGCGAAGTTGATAGCATCTGTCGACG | -0.341 | 0.0412 | 0.2 | 1.17 | 0.297 | -0.192 | -0.526 | 0.152 |
| ATCTCTAGGTAATAAGTTCAGTGAAAGAGAGGAC | 2.13 | 1.53 | 1.59 | 1.23 | 0.755 | 1.64 | 1.31 | 2.41 |
| CGAACGAGGGCATGAGTTTATAGCAAATGCCGAT | 1.15 | 1.31 | 1.81 | 3.01 | 1.07 | 1.42 | 0.067 | 4.17 |
| CCTACTCGGCCATCAGGTCATTGATATCAACGTT | 3.21 | 2.43 | 2.51 | 1.21 | 1.33 | 3.16 | 3.66 | 2.42 |
| TCTCGGAGGCCACGAAGGTCAGAGCTTTCCAGAG | 3.74 | 3.08 | 3.36 | 0.442 | 1.88 | 2.12 | -0.105 | 0.706 |
| AGAATGAGGTTACCAAAGAGCAGGGAAACGCTTG | 0.563 | 1.8 | 1.43 | 0.987 | 2.24 | 2.73 | 0.573 | 0.0969 |
